The results in this text go back to PubChem BioAssay AID463173 (ICCB-Longwood Screening Facility, Harvard Medical School, 2010).

Hit rate of the full screen: of about 52,000 compounds, about 4,300 (8.3%) were called active. Many of the other results were omitted from the sample, so actives are more common in it than they were. Unmarked numbers belong to inactive results. Rule as the data show it: active = survival mostly below about 52% (no sharp cut-off); inactive = mostly above about 56%.

For the assay, the system named is DeltatarO mutant. The assay is described as follows: growth inhibition of S. aureus wild type versus tarO mutant, primary screen, teichoic acid synthesis inhibitors, RN4220, OD600 (AID 463173). The following applies: OD600, 18 h, hits give low values, screened at 18.75 µg/mL (by protocol).
`CCOC(=O)c1c(C)oc2nc(C)nc(NCC3CCN(Cc4cccc(Cl)c4)CC3)c12`: the survival was 62%.

For `Fc1ccc(-c2ccc(CNCCSc3nnnn3-c3ccccc3)o2)cc1Cl`, the survival was 39% (active).

For the compound `CCC(C)c1ccc(OCC(=O)Nc2cccc3ccc(C)nc23)cc1` (stereo unspecified), the survival was -3% (active).

As for `O=C(NCCCN1CCN(c2ccc(F)cc2)CC1)c1sc2ncccc2c1-n1cccc1`, the survival was 37% (active).

With `Cc1c(CNC2CCCCC2)c(C(=O)O)c(C)n1Cc1ccc(F)cc1`, the survival is 85%.

Regarding `CCCc1nc2nc(C)c(NS(=O)(=O)c3ccc(C)c(C)c3)c(=O)n2[nH]1`, the survival was 129%.

Consider `CCC(CC)C(=O)OCc1cc(=O)n2nc(C3CCCCC3)sc2n1`, for which the survival was 88%.

As to `COC(=O)c1ccc([C@H]2Nc3ccc(S(=O)(=O)Nc4ccc(F)cc4)cc3[C@H]3C=CC[C@H]32)cc1`, the survival is 53% (active).

On to `COc1cccc(C(=O)Nc2nc3nc(C)c(Cc4ccccc4)c(=O)n3[nH]2)c1`, for which the survival is 104%.

On to `O=C(COc1ccc2oc3c(c2c1)CCCC3)Nc1ccc(Br)cc1`, for which the survival is 89%.

Take `Cc1ccc(CCNc2nc3ccccc3c3nc(-c4cccnc4)nn23)cc1`: the survival was 66%.

Turning to `COc1ccc(N(C(=O)COc2c(C)cccc2C)S(=O)(=O)c2ccc(Cl)cc2)cc1`, the survival was 73%.

Take `CCN(C(=O)CSc1nc2ccccc2n1CC(=O)N1CCCC(C)C1)c1ccccc1` (stereo unspecified): the survival is 109%.

For `CC(=O)Nc1ccc(-c2nnc(SCC(=O)c3ccc([N+](=O)[O-])cc3)o2)cc1`, the survival was 66%.

Take `O=C(CSc1c2c(nc3ccccc13)CCC2)Nc1ccc(F)cc1`: the survival is 127%.

As to `COc1cc(/C=C/c2nc(C#N)c(NC(C)c3ccccc3)o2)cc(OC)c1OC` (stereo unspecified), the survival is 40% (active).

As to `Cc1c(C(=O)NCCN(C)C)oc2c1-c1nn(Cc3ccccc3Cl)cc1CC2`, the survival was 110%.

On to `CCOC(=O)c1c(NC(=O)c2nc(SCC)ncc2Cl)sc(C(C)=O)c1C`, for which the survival was 75%.

`CCC(=O)N1c2ccccc2CC1C(=O)NCCc1ccc(C)cc1` (stereo unspecified): the survival is 75%.

Consider `Cc1ccc(CNC(=O)c2cc(=O)c3cc(C)cc(C)c3o2)cc1`, for which the survival was 102%.

Regarding `CCOC(=O)c1cnc2c(C(F)(F)F)cccc2c1Nc1cccc(C(=O)OC)c1`, the survival is 14% (active).

As to `O=C(c1ccc(F)cc1)N1c2nc(-c3ccco3)nn2C2(CCCCC2)[C@@H]2CCCC[C@@H]21`, the survival is 53%.

As for `CCCCCn1c(=O)[nH]c2cc(C(=O)NCc3ccc(Cl)cc3)ccc2c1=O`, the survival was 71%.

Consider `Cc1ccc(-c2nc(CS(=O)CC(=O)N3CCN(c4ccc(Cl)cc4)CC3)c(C)o2)cc1` (stereo unspecified), for which the survival was 80%.

For the compound `C/C=C/C(=O)Nc1ccc(Cl)c(Cl)c1`, the survival is 70%.

As for `Cc1ccc(C(=O)Nc2cccc(-c3nc4cccnc4s3)c2C)cc1`, the survival is 111%.

For `COc1ccc(S(=O)(=O)N2CCCN(CC(=O)Nc3ccc(OC)cc3OC)CC2)cc1`, the survival was 72%.

With `O=C(Nc1ccc(F)cc1F)C(Cc1ccccc1)N1Cc2ccccc2C1=O` (stereo unspecified), the survival was -4% (active).

For `CCCSc1nc2sc3c(c2c(=O)n1-c1ccc(C)cc1)CCCC3`, the survival was 8% (active).

`CC(C)Oc1ccc(CNC(=O)c2ccc3nc(SCc4ccc(F)cc4)n(C)c3c2)cc1`: the survival is 101%.

On to `Cc1oc2ncnc(N3CCOCC3)c2c1C(=O)NCCc1ccccc1`, for which the survival was 89%.

For the compound `COc1cc(NC(=O)C(NS(=O)(=O)c2ccc3c(c2)CCCC(=O)N3)C(C)C)cc(OC)c1` (stereo unspecified), the survival was 71%.

In the case of `O=C(CCCn1c(=O)c2ccccc2n(CC(=O)Nc2cccc(Cl)c2)c1=O)NCc1ccc2c(c1)OCO2`, the survival is 76%.

With `CCN(c1ccccc1)S(=O)(=O)c1ccc2[nH]cc(C(=O)NC3CCCCC3)c(=O)c2c1`, the survival was 82%.

On to `COc1cccc(CNC(=O)c2cc3cccc4c3n2CC(C)S4)c1OC` (stereo unspecified), for which the survival was 84%.

For the compound `Cc1c(C)c2cc3c(c(C)c2oc1=O)OCN(CCc1ccc(F)cc1)C3`, the survival is 41% (active).

Consider `COc1ccccc1NC(=O)c1oc2ccccc2c1NC(=O)Cc1ccccc1`, for which the survival was 78%.

As for `COc1ccc(CCNC(=O)CN2C(=O)COc3ccccc32)cc1OC`, the survival is 126%.

In the case of `COc1ccc(CNC(=O)c2cnc3sc(N4CCCCCC4)nn3c2=O)cc1`, the survival was 101%.

As for `COc1ccc(CN(C(=O)c2ccco2)c2ccccc2)cc1`, the survival was 96%.

For `CNCCCc1cc(C)ccc1O`, the survival is 59%.

For `O=S(=O)(c1ccc(-c2cc(C(F)(F)F)on2)s1)N1CCN(c2ccccc2)CC1`, the survival is 75%.

For the compound `CCOc1ccccc1Nc1nc2ccccc2nc1NS(=O)(=O)c1ccc(Cl)cc1`, the survival was 79%.

For `CCOC(=O)c1ccc(NC(=O)Cc2noc3ccc(C)cc23)cc1`, the survival is 45% (active).

On to `CCc1nnc(NC(=O)c2c(O)c3ccccc3[nH]c2=O)s1`, for which the survival was 84%.

As for `Cc1cc(C)c2oc(C(=O)Nc3sc4c(c3C(=O)NCc3ccco3)CCCC4)cc(=O)c2c1`, the survival was 82%.

Regarding `Cc1ccc(NC(=O)Cn2c(=O)oc3cc(S(=O)(=O)N4CCCC4)ccc32)cc1F`, the survival is 113%.

As for `Cc1ccc(NS(=O)(=O)c2ccc3c(c2)NC(=O)CCS3)cc1C`, the survival was 79%.

For the compound `COc1ccc(OCC(=O)Nc2cccc(-c3nc4ccccc4s3)c2C)cc1`, the survival was 106%.

Regarding `COc1cc(NC(=O)C2CCN(c3nc4ccccc4nc3C(F)(F)F)CC2)cc(OC)c1`, the survival was 101%.

With `C=CCN1C(=O)C2(C(C#N)=C(N)Oc3n[nH]c(COC)c32)c2ccccc21` (stereo unspecified), the survival was 109%.

Turning to `COc1ccccc1N1CCN(C(=O)c2ccc(Nc3nc4ccccc4n4nnnc34)cc2)CC1`, the survival was 59%.

For the compound `O=C(Nc1cccc(F)c1)c1ccc2c(c1)N(Cc1ccccc1)C(=O)c1ccccc1S2(=O)=O`, the survival was 80%.

Take `COc1ccc(S(=O)(=O)c2c(SC)nn(CC(=O)Nc3ccc(C)c(Cl)c3)c2N)cc1`: the survival was 83%.

Take `O=C(CSc1nc(Nc2ccc(F)cc2)c2ccccc2n1)c1ccc(F)cc1`: the survival was 124%.

Take `O=C(Nc1nc2c(F)cccc2s1)c1ccc(S(=O)(=O)N2CCCc3ccccc32)cc1`: the survival is 102%.

For the compound `Cc1ccc(CNC(=O)c2cc(S(=O)(=O)N3CCCCCC3)cn2C)cc1`, the survival was 74%.

As for `CCOc1ccc(-c2cn(-c3ccc(OC)cc3)c(SCC(=O)Nc3ccccc3Cl)n2)cc1`, the survival was 99%.

For the compound `CCCc1nnc(NC(=O)c2nc(SCC)ncc2Cl)s1`, the survival is 76%.

With `CC1N=C2c3ccccc3N=C(SCC(=O)NCCc3ccc(Cl)cc3)N2C1=O` (stereo unspecified), the survival is 80%.

For the compound `COC(=O)c1c(N)n(-c2ccc(OC)c(OC)c2)c2nc3ccccc3nc12`, the survival was 94%.

Regarding `CCOc1ccc(NC(=O)C(CC(C)C)N2Cc3ccccc3C2=O)cc1` (stereo unspecified), the survival was 130%.

Take `CCOc1ccc(-c2cc(C(=O)NCc3ccc(OC)cc3)c3c(-c4ccc(F)cc4)[nH]nc3n2)cc1`: the survival is 77%.

For `COc1ccc2c(c1)CCc1c(C(=O)Nc3c(C)nn(Cc4ccc(Cl)c(Cl)c4)c3C)noc1-2`, the survival was 153%.

As for `COCCNC(=O)c1ccc2c(c1)N(Cc1c(F)cccc1Cl)C(=O)c1ccccc1S2`, the survival is 78%.

On to `CC1CCN(S(=O)(=O)c2nnc(NC(=O)c3cccc(Cl)c3)s2)CC1`, for which the survival is 23% (active).

For the compound `CCN(CC)c1ccc(C(=O)Nc2ccc3nc(N(CC)CC)cc(C)c3c2)cc1`, the survival was 52%.

As for `Cc1cccc(-c2cc(-c3ccccc3)nc(SCC(=O)Nc3ccccc3)c2C#N)c1`, the survival was 67%.

Consider `COc1ccc(-c2cc(-c3ccccc3)nc(SCC(=O)Nc3ccccc3F)c2C#N)cc1`, for which the survival was 140%.

Take `COc1ccc(Cn2nnnc2C(c2ccccc2)N2CCC(C)CC2)cc1` (stereo unspecified): the survival was 68%.

Consider `O=C(Nc1nnc(S(=O)(=O)N2CCCCC2)s1)c1ccc(F)cc1`, for which the survival was 79%.

As for `O=C(COc1ccccc1)Nc1nnc2n1CCS2`, the survival is 86%.

Regarding `O=c1cc2nc(-c3ccccc3F)nc(SCc3ccc(Br)cc3)n2[nH]1`, the survival is 0% (active).

Consider `CC(=O)c1cccc(NC(=O)C(CC(C)C)NS(=O)(=O)c2ccc3c(c2)CCN3C(C)=O)c1` (stereo unspecified), for which the survival was 115%.

As for `Cc1cccc(NC(=O)NCCn2c(=O)oc3ccc(C)cc32)c1`, the survival is 71%.

Consider `COc1ccc(Cn2c(SCC(=O)Nc3ccc(OC)cc3)nc3ccccc32)cc1`, for which the survival is 88%.

Consider `NC(=O)c1cc(Cl)nc2ccccc12`, for which the survival is 81%.

With `COc1cccc(C(=O)Nc2nnc(S(=O)(=O)N3CCCC3)s2)c1`, the survival is 33% (active).

In the case of `CCC(C(=O)Nc1ccc(C(=O)OC)cc1)n1nc(-c2ccc(C)c(C)c2)ccc1=O` (stereo unspecified), the survival was 86%.

Regarding `Cc1cccc(NC(=O)Cn2c(=O)n(CCC(=O)N3CCc4ccccc4C3)c(=O)c3ccccc32)c1`, the survival is 88%.

Turning to `CCCCn1c(NCc2cc(Br)ccc2O)nc2ccccc21`, the survival is 42% (active).

Take `Cc1ccc(-c2nnc(Nc3cccc(Cl)c3)c3ccccc23)cc1S(=O)(=O)N1CCN(C)CC1`: the survival was 87%.

On to `O=C(CSc1nc(-c2ccc(F)cc2)cc(C(F)(F)F)n1)NCCc1ccccc1`, for which the survival was 73%.

On to `Cc1cc(Br)ccc1NC(=O)CCNS(=O)(=O)c1cccc2nonc12`, for which the survival was 43% (active).

Consider `Cc1ccc(Cl)cc1Nc1nc2ccccc2c2nncn12`, for which the survival was 104%.

As for `COc1ccc2c(Sc3ccccc3)c(C(=O)NCCc3ccc(Cl)cc3)[nH]c2c1`, the survival is 98%.

For `COc1ccc(OC)c(C2c3c(oc4ccc(C)cc4c3=O)C(=O)N2CCCN(C)C)c1` (stereo unspecified), the survival is 73%.

In the case of `CCCN(Cc1cccs1)C(=O)Nc1ccc(F)c(Cl)c1`, the survival is 58%.

Take `CCOC(=O)c1cnc2ccc(Br)cc2c1NCCN1CCOCC1`: the survival was 76%.

For the compound `CCOC(=O)c1cnc2c(Cl)cc(Cl)cc2c1Nc1ccccc1OC`, the survival is 57%.

Turning to `COc1ccc(C(C)=O)cc1CSc1nc(Nc2ccc(F)c(F)c2)c2ccccc2n1`, the survival was 25% (active).

In the case of `O=C(CCc1ccccc1)NCc1nc2cccnc2n1Cc1ccc(F)cc1`, the survival was -4% (active).

As to `O=C(c1cccc(Cl)c1)n1nc(-c2cccnc2)nc1NCc1ccccc1`, the survival is 53%.

On to `CCCCNc1nc2c(-c3cccc(C)c3)nnn2c2ccccc12`, for which the survival is 98%.

With `COc1ccccc1CNc1nc2ccccc2c2nc(-c3cccc(C)c3)nn12`, the survival was 24% (active).

As to `Cc1ccc(S(=O)(=O)N(CC(=O)Nc2ccc(Cl)cc2Cl)c2ccccc2C)cc1`, the survival was 106%.

As for `CS(=O)(=O)N1CCc2cc(C(=O)N3CCN(c4cccc(Cl)c4)CC3)ccc21`, the survival was 49%.

Take `Cc1cccc(Cn2c(=O)n(Cc3ccc4c(c3)OCO4)c(=O)c3oc4ccccc4c32)c1`: the survival is 77%.

Turning to `Cc1ccc(CNC(=O)c2cc(=O)c3cc(C)c(C)cc3o2)cc1`, the survival is 77%.

In the case of `CCOC(=O)Cc1c(C)nc2c(-c3ccc(OC)c(OC)c3)c(C)nn2c1C`, the survival was 82%.

Take `CCOc1ccc(-n2c(SCC(=O)N3CCCC3)nc3c([nH]c4ccccc43)c2=O)cc1`: the survival was 98%.
